Data taken from PubChem BioAssay AID1159580 (chemical genetic matrix, 2015).
Out of some 5,500 compounds screened, about 2,000 (36%) were called active. Another 18% or so got no clear call; they are omitted. No stated cut-off is given here; in the data, active means normalized growth mostly below about 0.91 (no sharp cut-off); inconclusive means no clear call, values can overlap the other calls; inactive means mostly above about 0.92. The list shows a part of the results.

Assay: chemical genetic growth profiling, strain panel (AID 1159580);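 further: tested at 20 µM; growth read once vehicle control cultures reached saturation at 30 °C; 1 = growth at the plate median or of vehicle wells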
Settings: growth OD

Measured: normalized growth

CC1CC2C3CCC4=CC(=O)C=C[C@]4(C)[C@@]3(F)[C@@H](O)C[C@]2(C)[C@@]1(O)C(=O)CO (stereo partly drawn)
inactive: S. cerevisiae deletion strains, locus YAL013W, strain DEP1, stronger effect = lower value 0.995 | S. cerevisiae deletion strains, locus YAL021C, strain ccr4, stronger effect = lower value 0.974 | S. cerevisiae deletion strains, locus YAL026C, strain drs2, stronger effect = lower value 0.987 | S. cerevisiae deletion strains, locus YAL030W, strain snc1, stronger effect = lower value 0.96 | S. cerevisiae deletion strains, locus YBL061C, strain skt5, stronger effect = lower value 0.99 | S. cerevisiae deletion strains, locus YBR009C, strain hhf1, stronger effect = lower value 1.03 | S. cerevisiae deletion strains, locus YBR021W, strain FUR4, stronger effect = lower value 0.984 | S. cerevisiae deletion strains, locus YBR023C, strain chs3, stronger effect = lower value 0.983 | S. cerevisiae deletion strains, locus YBR171W, strain sec66, stronger effect = lower value 0.982 | S. cerevisiae deletion strains, locus YBR229C, strain ROT2, stronger effect = lower value 0.989 | S. cerevisiae deletion strains, locus YBR231C, strain swc5, stronger effect = lower value 1.06 | S. cerevisiae deletion strains, locus YBR279W, strain paf1, stronger effect = lower value 1 | S. cerevisiae deletion strains, locus YCL011C, strain gbp2, stronger effect = lower value 0.954 | S. cerevisiae deletion strains, locus YCL016C, strain dcc1, stronger effect = lower value 0.978 | S. cerevisiae deletion strains, locus YCL029C, strain bik1, stronger effect = lower value 0.979 | S. cerevisiae deletion strains, locus YCL061C, strain MRC1, stronger effect = lower value 0.995 | S. cerevisiae deletion strains, locus YCL069W, strain vba3, stronger effect = lower value 0.995 | S. cerevisiae deletion strains, locus YCR088W, strain abp1, stronger effect = lower value 0.996 | S. cerevisiae deletion strains, locus YDL005C, strain med2, stronger effect = lower value 0.973 | S. cerevisiae deletion strains, locus YDL035C, strain GPR1, stronger effect = lower value 1.03 | S. cerevisiae deletion strains, locus YDL040C, strain nat1, stronger effect = lower value 0.975 | S. cerevisiae deletion strains, locus YDL074C, strain BRE1, stronger effect = lower value 0.979 | S. cerevisiae deletion strains, locus YDL101C, strain DUN1, stronger effect = lower value 0.976 | S. cerevisiae deletion strains, locus YDL185W, strain tfp1, stronger effect = lower value 0.982 | S. cerevisiae deletion strains, locus YDL192W, strain arf1, stronger effect = lower value 0.974 | S. cerevisiae deletion strains, locus YDR001C, strain nth1, stronger effect = lower value 0.988 | S. cerevisiae deletion strains, locus YDR069C, strain doa4, stronger effect = lower value 0.979 | S. cerevisiae deletion strains, locus YDR101C, strain arx1, stronger effect = lower value 0.984 | S. cerevisiae deletion strains, locus YDR137W, strain rgp1, stronger effect = lower value 0.987 | S. cerevisiae deletion strains, locus YDR159W, strain sac3, stronger effect = lower value 1.01 | S. cerevisiae deletion strains, locus YDR162C, strain NBP2, stronger effect = lower value 1.02 | S. cerevisiae deletion strains, locus YDR195W, strain ref2 0.99 | S. cerevisiae deletion strains, locus YDR297W, strain sur2, stronger effect = lower value 0.995 | S. cerevisiae deletion strains, locus YDR318W, strain mcm21, stronger effect = lower value 0.983 | S. cerevisiae deletion strains, locus YDR334W, strain swr1, stronger effect = lower value 0.976 | S. cerevisiae deletion strains, locus YDR335W, strain msn5, stronger effect = lower value 0.984 | S. cerevisiae deletion strains, locus YDR388W, stronger effect = lower value 0.968 | S. cerevisiae deletion strains, locus YDR392W, strain spt3, stronger effect = lower value 0.904 | S. cerevisiae deletion strains, locus YDR502C, strain sam2, stronger effect = lower value 0.991 | S. cerevisiae deletion strains, locus YEL003W, strain gim4, stronger effect = lower value 0.963 | S. cerevisiae deletion strains, locus YEL037C, strain rad23, stronger effect = lower value 0.976 | S. cerevisiae deletion strains, locus YEL061C, strain CIN8 (second series), stronger effect = lower value 0.988 | S. cerevisiae deletion strains, locus YEL061C, strain CIN8, stronger effect = lower value 0.994 | S. cerevisiae deletion strains, locus YER015W, strain faa2, stronger effect = lower value 0.991 | S. cerevisiae deletion strains, locus YER016W, strain bim1, stronger effect = lower value 0.95 | S. cerevisiae deletion strains, locus YER110C, stronger effect = lower value 0.958 | S. cerevisiae deletion strains, locus YER111C, strain swi4, stronger effect = lower value 0.983 | S. cerevisiae deletion strains, locus YER155C, strain BEM2 (second series), stronger effect = lower value 1.03 | S. cerevisiae deletion strains, locus YER155C, strain BEM2, stronger effect = lower value 0.984 | S. cerevisiae deletion strains, locus YER167W, strain BCK2, stronger effect = lower value 1 | S. cerevisiae deletion strains, locus YFR010W, strain ubp6, stronger effect = lower value 1.01 | S. cerevisiae deletion strains, locus YGL078C, strain dbp3, stronger effect = lower value 0.971 | S. cerevisiae deletion strains, locus YGL086W, strain mad1, stronger effect = lower value 0.98 | S. cerevisiae deletion strains, locus YGL167C, strain pmr1, stronger effect = lower value 0.983 | S. cerevisiae deletion strains, locus YGL173C, strain kem1, stronger effect = lower value 0.979 | S. cerevisiae deletion strains, locus YGL227W, strain vid30, stronger effect = lower value 0.999 | S. cerevisiae deletion strains, locus YGL240W, strain doc1, stronger effect = lower value 1.01 | S. cerevisiae deletion strains, locus YGL248W, strain PDE1, stronger effect = lower value 0.98 | S. cerevisiae deletion strains, locus YGL253W, strain hxk2, stronger effect = lower value 0.974 | S. cerevisiae deletion strains, locus YGR135W, strain pre9, stronger effect = lower value 0.969 | S. cerevisiae deletion strains, locus YGR229C, strain SMI1, stronger effect = lower value 1.02 | S. cerevisiae deletion strains, locus YGR252W, strain gcn5, stronger effect = lower value 1.02 | S. cerevisiae deletion strains, locus YHR013C, strain ard1, stronger effect = lower value 0.954 | S. cerevisiae deletion strains, locus YHR027C, strain rpn1, stronger effect = lower value 0.992 | S. cerevisiae deletion strains, locus YHR030C, strain SLT2, stronger effect = lower value 0.99 | S. cerevisiae deletion strains, locus YHR079C, strain IRE1 (second series), stronger effect = lower value 0.965 | S. cerevisiae deletion strains, locus YHR094C, strain hxt1, stronger effect = lower value 0.97 | S. cerevisiae deletion strains, locus YHR129C, strain ARP1, stronger effect = lower value 0.993 | S. cerevisiae deletion strains, locus YHR142W, strain chs7, stronger effect = lower value 0.959 | S. cerevisiae deletion strains, locus YHR200W, strain rpn10, stronger effect = lower value 0.983 | S. cerevisiae deletion strains, locus YIL066C, strain RNR3, stronger effect = lower value 1 | S. cerevisiae deletion strains, locus YIL073C, strain SPO22, stronger effect = lower value 0.972 | S. cerevisiae deletion strains, locus YIL125W, strain kgd1, stronger effect = lower value 0.963 | S. cerevisiae deletion strains, locus YIR030C, strain dcg1, stronger effect = lower value 0.965 | S. cerevisiae deletion strains, locus YJL092W, strain hpr5, stronger effect = lower value 0.963 | S. cerevisiae deletion strains, locus YJL095W, strain BCK1 (second series), stronger effect = lower value 0.945 | S. cerevisiae deletion strains, locus YJL095W, strain BCK1, stronger effect = lower value 0.96 | S. cerevisiae deletion strains, locus YJL115W, strain asf1, stronger effect = lower value 0.976 | S. cerevisiae deletion strains, locus YJL129C, strain trk1, stronger effect = lower value 0.965 | S. cerevisiae deletion strains, locus YJL134W, strain LCB3, stronger effect = lower value 0.99 | S. cerevisiae deletion strains, locus YJL154C, strain vps35, stronger effect = lower value 0.966 | S. cerevisiae deletion strains, locus YJL164C, strain tpk1, stronger effect = lower value 1 | S. cerevisiae deletion strains, locus YJL166W, strain qcr8, stronger effect = lower value 1 | S. cerevisiae deletion strains, locus YJL168C, strain set2, stronger effect = lower value 0.966 | S. cerevisiae deletion strains, locus YJL187C, strain SWE1 (second series), stronger effect = lower value 0.982 | S. cerevisiae deletion strains, locus YJR043C, strain POL32, stronger effect = lower value 1.04 | S. cerevisiae deletion strains, locus YKL009W, strain mrt4, stronger effect = lower value 0.963 | S. cerevisiae deletion strains, locus YKL068W, stronger effect = lower value 0.987 | S. cerevisiae deletion strains, locus YKL085W, strain MDH1 (second series), stronger effect = lower value 0.985 | S. cerevisiae deletion strains, locus YKL085W, strain MDH1, stronger effect = lower value 0.985 | S. cerevisiae deletion strains, locus YKL160W, strain elf1, stronger effect = lower value 0.943 | S. cerevisiae deletion strains, locus YKR001C, strain vps1, stronger effect = lower value 0.968 | S. cerevisiae deletion strains, locus YKR026C, strain gcn3, stronger effect = lower value 0.993 | S. cerevisiae deletion strains, locus YKR091W, strain srl3, stronger effect = lower value 0.97 | S. cerevisiae deletion strains, locus YLL001W, strain dnm1, stronger effect = lower value 1.01 | S. cerevisiae deletion strains, locus YLL026W, stronger effect = lower value 0.997 | S. cerevisiae deletion strains, locus YLL041C, strain sdh2, stronger effect = lower value 0.96 | S. cerevisiae deletion strains, locus YLR027C, strain aat2, stronger effect = lower value 0.997 | S. cerevisiae deletion strains, locus YLR039C, strain RIC1, stronger effect = lower value 0.991 | S. cerevisiae deletion strains, locus YLR058C, strain SHM2, stronger effect = lower value 0.984 | S. cerevisiae deletion strains, locus YLR102C, strain apc9, stronger effect = lower value 0.982 | S. cerevisiae deletion strains, locus YLR221C, strain rsa3, stronger effect = lower value 1.01 | S. cerevisiae deletion strains, locus YLR258W, strain gsy2, stronger effect = lower value 0.962 | S. cerevisiae deletion strains, locus YLR262C, strain YPT6 (second series), stronger effect = lower value 0.985 | S. cerevisiae deletion strains, locus YLR262C, strain YPT6, stronger effect = lower value 0.986 | S. cerevisiae deletion strains, locus YLR268W, strain sec22, stronger effect = lower value 0.965 | S. cerevisiae deletion strains, locus YLR320W, strain mms22, stronger effect = lower value 1.01 | S. cerevisiae deletion strains, locus YLR330W, strain CHS5, stronger effect = lower value 0.99 | S. cerevisiae deletion strains, locus YLR342W, strain FKS1 (second series), stronger effect = lower value 1.02 | S. cerevisiae deletion strains, locus YLR342W, strain FKS1, stronger effect = lower value 0.977 | S. cerevisiae deletion strains, locus YLR357W, strain rsc2, stronger effect = lower value 0.994 | S. cerevisiae deletion strains, locus YLR370C, strain arc18, stronger effect = lower value 0.99 | S. cerevisiae deletion strains, locus YLR371W, strain rom2, stronger effect = lower value 0.96 | S. cerevisiae deletion strains, locus YLR384C, strain iki3, stronger effect = lower value 1.01 | S. cerevisiae deletion strains, locus YLR418C, strain cdc73, stronger effect = lower value 0.974 | S. cerevisiae deletion strains, locus YML016C, strain PPZ1, stronger effect = lower value 0.989 | S. cerevisiae deletion strains, locus YML032C, strain rad52, stronger effect = lower value 0.981 | S. cerevisiae deletion strains, locus YML120C, strain ndi1, stronger effect = lower value 0.979 | S. cerevisiae deletion strains, locus YML124C, strain tub3, stronger effect = lower value 0.973 | S. cerevisiae deletion strains, locus YMR058W, strain fet3, stronger effect = lower value 0.988 | S. cerevisiae deletion strains, locus YMR078C, strain ctf18, stronger effect = lower value 0.958 | S. cerevisiae deletion strains, locus YMR125W, strain sto1, stronger effect = lower value 0.97 | S. cerevisiae deletion strains, locus YMR129W, stronger effect = lower value 0.975 | S. cerevisiae deletion strains, locus YMR205C, strain PFK2, stronger effect = lower value 1.01 | S. cerevisiae deletion strains, locus YMR223W, strain ubp8, stronger effect = lower value 0.977 | S. cerevisiae deletion strains, locus YMR231W, strain pep5, stronger effect = lower value 0.987 | S. cerevisiae deletion strains, locus YMR263W, strain SAP30, stronger effect = lower value 0.979 | S. cerevisiae deletion strains, locus YMR307W, strain GAS1, stronger effect = lower value 1.03 | S. cerevisiae deletion strains, locus YNL067W, strain RPL9B, stronger effect = lower value 0.961 | S. cerevisiae deletion strains, locus YNL071W, strain lat1, stronger effect = lower value 0.993 | S. cerevisiae deletion strains, locus YNL128W, strain TEP1, stronger effect = lower value 0.973 | S. cerevisiae deletion strains, locus YNL153C, strain GIM3, stronger effect = lower value 0.981 | S. cerevisiae deletion strains, locus YNL209W, strain ssb2, stronger effect = lower value 0.98 | S. cerevisiae deletion strains, locus YNL233W, strain BNI4, stronger effect = lower value 0.965 | S. cerevisiae deletion strains, locus YNL248C, strain rpa49, stronger effect = lower value 0.907 | S. cerevisiae deletion strains, locus YNL250W, strain rad50, stronger effect = lower value 0.962 | S. cerevisiae deletion strains, locus YNL271C, strain bni1, stronger effect = lower value 0.962 | S. cerevisiae deletion strains, locus YNL298W, strain CLA4, stronger effect = lower value 0.966 | S. cerevisiae deletion strains, locus YNL307C, strain MCK1, stronger effect = lower value 0.981 | S. cerevisiae deletion strains, locus YNL322C, strain KRE1 (second series), stronger effect = lower value 0.96 | S. cerevisiae deletion strains, locus YNR049C, strain mso1, stronger effect = lower value 0.968 | S. cerevisiae deletion strains, locus YNR052C, strain pop2, stronger effect = lower value 0.966 | S. cerevisiae deletion strains, locus YOL012C, strain htz1 0.786 | S. cerevisiae deletion strains, locus YOL147C, strain pex11, stronger effect = lower value 0.971 | S. cerevisiae deletion strains, locus YOR001W, strain rrp6, stronger effect = lower value 1.04 | S. cerevisiae deletion strains, locus YOR061W, strain CKA2, stronger effect = lower value 0.993 | S. cerevisiae deletion strains, locus YOR069W, strain VPS5, stronger effect = lower value 0.986 | S. cerevisiae deletion strains, locus YOR070C, strain gyp1, stronger effect = lower value 0.988 | S. cerevisiae deletion strains, locus YOR080W, strain dia2, stronger effect = lower value 0.957 | S. cerevisiae deletion strains, locus YOR083W, strain WHI5, stronger effect = lower value 0.914 | S. cerevisiae deletion strains, locus YOR106W, strain vam3, stronger effect = lower value 0.942 | S. cerevisiae deletion strains, locus YOR136W, strain idh2, stronger effect = lower value 0.986 | S. cerevisiae deletion strains, locus YOR144C, strain elg1, stronger effect = lower value 0.972 | S. cerevisiae deletion strains, locus YOR184W, strain ser1, stronger effect = lower value 0.979 | S. cerevisiae deletion strains, locus YOR265W, strain rbl2, stronger effect = lower value 0.989 | S. cerevisiae deletion strains, locus YOR270C, strain vph1, stronger effect = lower value 0.939 | S. cerevisiae deletion strains, locus YOR290C, strain snf2, stronger effect = lower value 0.962 | S. cerevisiae deletion strains, locus YOR316C, strain cot1, stronger effect = lower value 0.98 | S. cerevisiae deletion strains, locus YPL051W, strain arl3, stronger effect = lower value 0.992 | S. cerevisiae deletion strains, locus YPL078C, strain atp4, stronger effect = lower value 0.953 | S. cerevisiae deletion strains, locus YPL106C, strain sse1, stronger effect = lower value 0.982 | S. cerevisiae deletion strains, locus YPL240C, strain hsp82, stronger effect = lower value 1.01 | S. cerevisiae deletion strains, locus YPR119W, strain clb2, stronger effect = lower value 0.973 | S. cerevisiae deletion strains, locus YPR141C, strain kar3, stronger effect = lower value 0.961 | S. cerevisiae deletion strains, locus YPR163C, strain tif3, stronger effect = lower value 0.981 | S. cerevisiae deletion strains, locus YPR167C, strain met16, stronger effect = lower value 0.962 | S. cerevisiae deletion strains, strain wtn01, stronger effect = lower value 0.963 | S. cerevisiae strains, strain wild type, stronger effect = lower value 0.995
